PubChem BioAssay AID1159580 (chemical genetic matrix, 2015)
Screen size: about 5,500 compounds; about 2,000 (36%) were called active. Another 18% or so got no clear call; they are omitted. Cut-off read from the data, not from the text of the source: active = normalized growth mostly below about 0.91 (no sharp cut-off); inconclusive = no clear call, values can overlap the other calls; inactive = mostly above about 0.92. The list shows a part of the results.

Assay: chemical genetic growth profiling, strain panel (AID 1159580);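 note: tested at 20 µM; growth read once vehicle control cultures reached saturation at 30 °C; 1 = growth at the plate median or of vehicle wells; lower values mean less growth of the strain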
Conditions: S. cerevisiae deletion strains, growth OD
[1] = locus YAR019C, strain CDC15, active compounds read low
[2] = locus YBL105C, strain PKC1, active compounds read low
[3] = locus YBR135W, strain CKS1, active compounds read low
[4] = locus YBR136W, strain MEC1, active compounds read low
[5] = locus YBR160W, strain CDC28, active compounds read low
[6] = locus YDL017W, strain CDC7, active compounds read low
[7] = locus YDL028C, strain MPS1, active compounds read low
[8] = locus YDL101C, strain DUN1, active compounds read low
[9] = locus YDL108W, strain KIN28, active compounds read low
[10] = locus YDL132W, strain cdc53, active compounds read low
[11] = locus YDL214C, strain PRR2, active compounds read low
[12] = locus YDR052C, strain DBF4, active compounds read low
[13] = locus YDR054C, strain cdc34, active compounds read low
[14] = locus YDR226W, strain ADK1, active compounds read low
[15] = locus YDR477W, strain SNF1, active compounds read low
[16] = locus YER123W, strain YCK3, active compounds read low
[17] = locus YER133W, strain GLC7, active compounds read low
[18] = locus YFL009W, strain cdc4, active compounds read low
[19] = locus YFL029C, strain CAK1, active compounds read low
[20] = locus YFR003C, strain YPI1, active compounds read low
[21] = locus YFR019W, strain FAB1, active compounds read low
[22] = locus YFR028C, strain CDC14, active compounds read low
[23] = locus YGR040W, strain KSS1, active compounds read low
[24] = locus YGR052W, strain FMP48, active compounds read low
[25] = locus YGR092W, strain DBF2, active compounds read low
[26] = locus YHR030C, strain SLT2, active compounds read low
[27] = locus YHR079C, strain IRE1, active compounds read low
[28] = locus YHR082C, strain KSP1, active compounds read low
[29] = locus YHR205W, strain SCH9, active compounds read low
[30] = locus YIL147C, strain SLN1, active compounds read low
[31] = locus YJL095W, strain BCK1, active compounds read low
[32] = locus YJL128C, strain PBS2, active compounds read low
[33] = locus YJL157C, strain FAR1, active compounds read low
[34] = locus YJR016C, strain ILV3, active compounds read low
[35] = locus YJR066W, strain TOR1 (second series), active compounds read low
[36] = locus YJR066W, strain TOR1, active compounds read low
[37] = locus YKL048C, strain ELM1, active compounds read low
[38] = locus YKL067W, strain YNK1, active compounds read low
[39] = locus YKL101W, strain HSL1, active compounds read low
[40] = locus YKL193C, strain SDS22, active compounds read low
[41] = locus YKL203C, strain TOR2, active compounds read low
[42] = locus YLR113W, strain HOG1, active compounds read low
[43] = locus YLR133W, strain CKI1, active compounds read low
[44] = locus YLR403W, strain SFP1, active compounds read low
[45] = locus YML070W, strain DAK1, active compounds read low
[46] = locus YMR001C, strain CDC5, active compounds read low
[47] = locus YMR205C, strain PFK2 (second series), active compounds read low
[48] = locus YMR277W, strain FCP1, active compounds read low
[49] = locus YNL006W, strain LST8, active compounds read low
[50] = locus YNL020C, strain ARK1, active compounds read low
[51] = locus YNL161W, strain CBK1, active compounds read low
[52] = locus YNL183C, strain NPR1, active compounds read low
[53] = locus YNL207W, strain RIO2, active compounds read low
[54] = locus YNL222W, strain SSU72, active compounds read low
[55] = locus YNL307C, strain MCK1 (second series), active compounds read low
[56] = locus YOL078W, strain AVO1, active compounds read low
[57] = locus YOL136C, strain PFK27, active compounds read low
[58] = locus YOR061W, strain CKA2, active compounds read low
[59] = locus YOR119C, strain RIO1, active compounds read low
[60] = locus YOR231W, strain MKK1, active compounds read low
[61] = locus YOR329C, strain SCD5, active compounds read low
[62] = locus YPL031C, strain PHO85, active compounds read low
[63] = locus YPL153C, strain RAD53, active compounds read low
[64] = locus YPL204W, strain HRR25, active compounds read low
[65] = locus YPL209C, strain IPL1, active compounds read low
[66] = locus YPL256C, strain CLN2, active compounds read low
[67] = locus YPR025C, strain CCL1, active compounds read low
[68] = locus YPR106W, strain ISR1, active compounds read low
[69] = locus YPR111W, strain DBF20, active compounds read low
[70] = strain NNK1, active compounds read low
[71] = strain TSCII, active compounds read low
[72] = locus YAL013W, strain DEP1, active compounds read low
[73] = locus YBR229C, strain ROT2, active compounds read low
[74] = locus YDL134C, strain PPH21, active compounds read low
[75] = locus YDR150W, strain NUM1, active compounds read low
[76] = locus YEL061C, strain CIN8, active compounds read low
[77] = locus YGR078C, strain PAC10, active compounds read low
[78] = locus YHR087W, strain rtc3, active compounds read low
[79] = locus YJR043C, strain POL32, active compounds read low
[80] = locus YJR075W, strain HOC1, active compounds read low
[81] = locus YKL190W, strain CNB1, active compounds read low
[82] = locus YLR039C, strain RIC1, active compounds read low
[83] = locus YLR058C, strain SHM2 (second series), active compounds read low
[84] = locus YLR085C, strain ARP6, active compounds read low
[85] = locus YLR262C, strain YPT6, active compounds read low
[86] = locus YML094W, strain GIM5, active compounds read low
[87] = locus YMR219W, strain ESC1, active compounds read low
[88] = locus YMR263W, strain SAP30, active compounds read low
[89] = locus YNL153C, strain GIM3, active compounds read low
[90] = locus YNL298W, strain CLA4 (second series), active compounds read low
[91] = locus YNL322C, strain KRE1, active compounds read low
[92] = locus YNR030W, strain Alg12, active compounds read low
[93] = locus YPL055C, strain LGE1, active compounds read low
[94] = locus YPL241C, strain CIN2, active compounds read low
[95] = locus YPR135W, strain CTF4, active compounds read low

Measured: normalized growth

O=C(NNc1ccc(Cl)cc1)c1ccc(F)cc1F
active: [16] 0.404 | [21] 0.547 | [25] 0.345 | [26] 0.372 | [31] 0.271 | [35] 0.606 | [37] 0.747 | [42] 0.373 | [43] 0.701 | [45] 0.54 | [55] 0.451 | [57] 0.616 | [58] 0.399 | [66] 0.487
inactive: [1] 0.937 | [2] 0.942 | [3] 0.952 | [4] 0.946 | [5] 0.942 | [6] 0.95 | [7] 0.959 | [8] 0.949 | [9] 0.959 | [10] 0.967 | [11] 0.701 | [12] 0.938 | [13] 0.949 | [14] 0.967 | [15] 0.701 | [17] 0.755 | [18] 0.971 | [19] 0.944 | [20] 0.952 | [22] 0.958 | [23] 0.718 | [24] 0.63 | [27] 0.747 | [28] 0.762 | [29] 0.663 | [30] 0.953 | [32] 0.897 | [33] 0.736 | [34] 0.94 | [36] 0.759 | [38] 0.752 | [39] 0.784 | [40] 0.949 | [41] 0.855 | [44] 0.744 | [46] 0.942 | [47] 0.826 | [48] 0.956 | [49] 0.968 | [50] 0.765 | [51] 0.947 | [52] 0.777 | [53] 0.946 | [54] 0.946 | [56] 0.948 | [59] 0.796 | [60] 0.695 | [61] 0.95 | [62] 0.766 | [63] 0.696 | [64] 0.723 | [65] 0.941 | [67] 0.947 | [68] 0.965 | [69] 0.974 | [70] 0.937 | [71] 0.947

O=C(NNc1c(Cl)cc(Cl)cc1Cl)NC(=O)c1ccccc1F
inactive: [72] 0.997 | [73] 0.982 | [8] 0.998 | [74] 1.02 | [75] 1.02 | [76] 0.996 | [77] 1 | [26] 0.905 | [78] 1.02 | locus YJL187C, strain SWE1, active compounds read low 0.999 | [79] 1 | [80] 0.99 | [81] 1.02 | [82] 0.936 | [83] 1.02 | [84] 0.992 | [85] 0.965 | [86] 1 | [87] 1.02 | [88] 1.01 | locus YNL128W, strain TEP1, active compounds read low 1.01 | [89] 0.989 | [90] 0.986 | [91] 1 | [92] 1.04 | [93] 1.01 | [94] 0.986 | [95] 0.966

O=C1CSC(c2ccc(C(F)(F)F)cc2)N1c1ccc(C(F)(F)F)cc1 (stereo not drawn)
active: [42] 0.829
inactive: [1] 0.998 | [2] 1 | [3] 0.997 | [4] 1 | [5] 1 | [6] 1 | [7] 0.999 | [8] 1 | [9] 0.996 | [10] 0.997 | [11] 0.952 | [12] 1.01 | [13] 1 | [14] 1 | [15] 0.966 | [16] 0.911 | [17] 0.968 | [18] 1 | [19] 0.986 | [20] 0.994 | [21] 0.95 | [22] 0.993 | [23] 0.962 | [24] 0.972 | [25] 0.979 | [26] 0.878 | [27] 0.897 | [28] 0.936 | [29] 0.885 | [30] 1 | [31] 0.933 | [32] 0.939 | [33] 0.976 | [34] 1 | [35] 0.951 | [36] 0.936 | [37] 0.968 | [38] 0.946 | [39] 0.923 | [40] 1 | [41] 1.02 | [43] 0.949 | [44] 0.949 | [45] 0.924 | [46] 1 | [47] 0.942 | [48] 0.999 | [49] 1 | [50] 0.957 | [51] 1.01 | [52] 0.898 | [53] 0.995 | [54] 1 | [55] 0.941 | [56] 1.01 | [57] 0.937 | [58] 0.943 | [59] 1.03 | [60] 0.914 | [61] 1 | [62] 0.97 | [63] 0.96 | [64] 0.959 | [65] 1.01 | [66] 0.871 | [67] 0.998 | [68] 0.988 | [69] 0.979 | [70] 0.98 | [71] 0.999

O=C1CSC(c2ccc(Cl)c(Cl)c2)N1c1ccc(F)cc1 (stereo not drawn)
active: [74] 0.886
inactive: [72] 0.988 | [73] 0.975 | [8] 0.964 | [75] 0.968 | [76] 0.988 | [77] 0.975 | [26] 0.95 | [78] 0.985 | [79] 0.974 | [80] 0.939 | [81] 0.985 | [82] 0.994 | [83] 1 | [84] 0.942 | [85] 0.947 | [86] 0.95 | [87] 0.994 | [88] 0.989 | [89] 0.962 | [90] 0.93 | [91] 0.988 | [92] 0.906 | locus YOL006C, strain TOP1, active compounds read low 0.889 | [93] 0.971 | [94] 0.977 | [95] 0.85

Cc1ccc(N2C(=O)CSC2c2ccc(Cl)c(Cl)c2)cc1Cl (stereo not drawn)
inactive: [1] 0.982 | [2] 0.974 | [3] 0.982 | [4] 0.976 | [5] 0.978 | [6] 0.975 | [7] 0.977 | [8] 0.97 | [9] 0.98 | [10] 0.982 | [11] 0.95 | [12] 0.98 | [13] 0.971 | [14] 0.973 | [15] 0.96 | [16] 0.956 | [17] 0.981 | [18] 0.977 | [19] 0.977 | [20] 0.973 | [21] 0.97 | [22] 0.988 | [23] 0.965 | [24] 1.01 | [25] 0.935 | [27] 0.887 | [28] 1.07 | [29] 0.94 | [30] 0.981 | [31] 0.918 | [32] 0.922 | [33] 0.961 | [34] 0.988 | [35] 0.913 | [36] 0.995 | [37] 0.957 | [38] 0.959 | [39] 0.953 | [40] 0.977 | [41] 1.01 | [43] 0.947 | [44] 0.95 | [45] 0.943 | [46] 0.975 | [47] 0.977 | [48] 0.981 | [49] 0.976 | [50] 0.933 | [51] 0.977 | [52] 0.994 | [53] 0.968 | [54] 0.988 | [55] 0.942 | [56] 0.982 | [57] 0.928 | [58] 0.953 | [59] 1.03 | [60] 0.937 | [61] 0.972 | [62] 0.957 | [63] 0.984 | [64] 0.933 | [65] 0.976 | [67] 0.977 | [68] 0.971 | [69] 0.962 | [70] 0.959 | [71] 0.981
active: [26] 0.808 | [42] 0.791 | [66] 0.826
